The results in this text go back to PubChem BioAssay (NCATS).

The target in one assay is Furin (Homo sapiens) (UniProt P09958). The assay can be described thus: Furin counterscreen qHTS for Zika virus inhibitors (AID 1347149). Further: nearly all actives have a fitted effect of over 70% in size. Further: potency means the concentration at half of the fitted maximal effect.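 On activity change, negative = inhibition: purified recombinant full-length human furin enzyme at 5 nM; fluorescence gain from furin cutting a BOC-RVRR-AMC peptide substrate over 15 min; top concentration of the series differs between compounds; plate controls were no-inhibitor control for no effect and no-enzyme control for full effect.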 A digest of the protocol:
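Fluorogenic cleavage of BOC-RVRR-AMC (2 microM final, Km ~15 µM) was monitored (ex 340, em 450 nm) at 37C after 15 min RT preincubation of 5 nM furin with compounds in HEPES pH 7.0 buffer with CaCl2 and Triton X-100. Percent inhibition was fitted to a 4-parameter Hill curve.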

Assay [1] concerns Zika virus NS2B-NS3 protease (unlinked). Nature of the assay: Optimization of GU AMC qHTS for Zika virus inhibitors: Unlinked NS2B-NS3 protease assay (AID 1347151). Further: potency means the concentration at half of the fitted maximal effect; nearly all actives have a fitted effect of over 80% in size. The conditions noted are these: recombinant ZIKV NS2B-NS3 protease, fluorogenic AMC substrate. Summed up: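 Fluorescence read-out (340 nm ex / 450 nm em) of AMC peptide cleavage, taken immediately and after 15 min at room temperature (~20% conversion). Enzyme was the unlinked NS2B–NS3 complex at 25 nM in Tris pH 8.0 buffer.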

In assay [2] the test system is Zika virus NS2B-NS3 protease. Nature of the assay: Primary screen GU AMC qHTS for Zika virus inhibitors (AID 1347154).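 Further: 0% = no-inhibitor control and -100% = no-enzyme control; nearly all actives have a fitted effect of over 70% in size.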 Summed up:
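Fluorogenic AMC-substrate cleavage by noncovalent NS2B-NS3 protease complex (25 nM, pH 8.0 Tris buffer with Tween 20) followed for 15 minutes at room temperature (~20% conversion). Percent inhibition from ex340/em450 signal change, fitted by 4-parameter Hill equation.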

A short description of assay [3]: ZIKV-mCherry secondary qHTS for Zika virus inhibitors (AID 1347158). Further: top concentration of the series differs between compounds. A digest of the protocol:
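Vero cells, 5,000/well, plated overnight at 37 °C, then compound added and infected with recombinant ZIKV-mCherry at MOI 1 for 48-72 h. PFA-fixed, Hoechst nuclear stain, high-content imaging; cells with mCherry intensity above 450 RFU scored infected, reported as percent infection.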

For assay [4], the system named is Zika virus NS2B-NS3 protease (linked construct). Nature of the assay: 384 well plate NINDS Rhodamine confirmatory qHTS for Zika virus inhibitors (AID 1347164).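 Further: fluorescence from protease cleavage of Ac-LKRR-rhodamine 110 substrate; nearly all actives have a fitted effect of over 65% in size.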 Further: potency means the concentration at half of the fitted maximal effect.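 On activity change, negative = inhibition: top concentration of the series differs between compounds; plate controls were no-inhibitor control for no effect and no-enzyme control for full effect.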 A digest of the protocol:
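Fluorescence read at ex 485 nm/em 538 nm, 25 min after adding 10 microM Ac-LKRR-Rd substrate at room temperature in the dark; signal normalized to no-enzyme and no-inhibitor controls. Enzyme final 5, 30 or 60 nM; compounds, ~15 min preincubation.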

A short description of assay [5]: qHTS of pediatric cancer cell lines to identify multiple opportunities for drug repurposing: Primary screen for RD cells (AID 1347104).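 Further: plate controls were DMSO for no effect and bortezomib for full effect; nearly all actives have a fitted effect of over 55% in size.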 A digest of the protocol:
(§1)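 CRCs from 8- or 11-point titrations (lowest final 0.59 nM NPC, 0.78 nM MIPE). Cell viability: CellTiter-Glo after 48 h incubation, 15 min room-temperature development, luminescence imaging.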

Assay [6] can be described thus: qHTS of pediatric cancer cell lines to identify multiple opportunities for drug repurposing: Primary screen for MG 63 (6-TG R) cells (AID 1347105). Further: on the % scale 0 is the no-effect control and ±100 the full control effect; nearly all actives have a fitted effect of over 50% in size. Summed up:
as §1

Assay [7] can be described thus: qHTS of pediatric cancer cell lines to identify multiple opportunities for drug repurposing: Primary screen for control Hh wild type fibroblast cells (AID 1347106).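 Further: series mostly up to about 46 µM; on the % scale 0 is the no-effect control and ±100 the full control effect; a drop in luminescence marks cytotoxicity and a rise apparent proliferation; nearly all actives have a fitted effect of over 55% in size.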 A digest of the protocol: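 Viability after 48 h compound treatment at 37C, 500-1,000 cells/well, read as ATP luminescence with CellTiter-Glo. Primary screens used 11-point (MIPE, 0.78 nM-46 µM) or 8-point (NPC, 0.59 nM-46 µM) final concentrations; follow-up screens used 11-point dilutions.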

A short description of assay [8]: qHTS of pediatric cancer cell lines to identify multiple opportunities for drug repurposing: Primary screen for Rh30 cells (AID 1347107). Further: series mostly up to about 46 µM; on the % scale 0 is the no-effect control and ±100 the full control effect; nearly all actives have a fitted effect of over 75% in size. A digest of the protocol: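 Cells (500-1,000/well) rested 5 h, then received compounds for 48 h; metabolically active cells were measured by CellTiter-Glo luminescence. Final concentrations spanned up to 46 µM (MIPE, 11-point) or 0.59 nM-46 µM (NPC, 8-point) in primary screens, 11-point in follow-ups.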

Assay [9] in a line: qHTS of pediatric cancer cell lines to identify multiple opportunities for drug repurposing: Primary screen for Rh41 cells (AID 1347108).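 Further: series mostly up to about 46 µM; luminescence drop marks cytotoxic hits; nearly all actives have a fitted effect of over 70% in size.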 Summed up: as §1
Assay [10] concerns the target N-terminal Xaa-Pro-Lys N-methyltransferase 1 (Homo sapiens) (UniProt Q9BV86). The assay can be described thus: qHTS Assay for Inhibitors of N-terminal methyltransferase 1 (NTMT1): LOPAC validation of the NTMT1 SAHH-coupled ThioGlo3 Assay (AID 1347143).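 Further: SAH from peptide methylation measured as thiol fluorescence via SAHH coupling and ThioGlo3; potency means the concentration at half of the fitted maximal effect; nearly all actives have a fitted effect of over 70% in size.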 The conditions noted are these: recombinant NTMT1, SAHH-coupled ThioGlo3 fluorescence. A digest of the protocol: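 Inhibition of NTMT1 methylation of peptide SPKRIA is followed by converting SAH with SAHH and labelling the released thiol with ThioGlo3. Plates are read at 340/450nm before and 30 min after reagent addition, both at room temperature.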

Assay [11] has as its target Lysine-specific demethylase 5B (Homo sapiens) (UniProt Q9UGL1). The assay can be described thus: Optimization screen for KDM5B Histone Demethylases FDH coupled qHTS against the LOPAC library (AID 1347166). Further: 0% is about no effect. A digest of the protocol: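 KDM5BDeltaAP (200nM final) preincubated 10 min with compound, then 12.5uM H3K4Me3, 25uM a-ketoglutarate, ascorbate, Fe(II), NAD+ and FDH added; 50mM HEPES pH 7.5, 0.01% Tween-20. NADH fluorescence (340/450 nm) change over 30 min, room temperature.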

A short description of assay [12]: Confirmatory screen GU Rhodamine qHTS for Zika virus inhibitors qHTS (AID 1347157). The conditions noted are these: purified enzyme assay, Rhodamine110 substrate fluorescence, 15 min. Summed up:
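Percent inhibition came from the 15-min rise in Rhodamine110 fluorescence (1.5 microM substrate, ~15% conversion), normalized to no-inhibitor and no-enzyme wells and Hill-fitted. Unlinked protease, 25 nM, pH 8.0 Tris buffer; compounds up to 114 microM, 15-min preincubation.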

The subject of assay [13] is Zika virus NS2B-NS3 protease (unlinked complex). The assay can be described thus: Primary screen GU Rhodamine qHTS for Zika virus inhibitors: Unlinked NS2B-NS3 protease assay (AID 1347159). Further: potency means the concentration at half of the fitted maximal effect; nearly all actives have a fitted effect of over 60% in size. Summed up:
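A qHTS format was used, with compound concentrations ranging up to 114 microM. Each compound was preincubated with 25 nM NS2B-NS3 protease, and the substrate was then added at 1.5 microM. Curves were fitted with a 4-parameter Hill model.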

The test system of assay [14] is Zika virus NS2B-NS3 protease (linked construct). Nature of the assay: Primary screen NINDS Rhodamine qHTS for Zika virus inhibitors (AID 1347160). Further: nearly all actives have a fitted effect of over 55% in size. Further: potency means the concentration at half of the fitted maximal effect. On activity change, negative = inhibition: on the % scale 0 is the no-effect control and ±100 the full control effect. A digest of the protocol:
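Kinetic fluorescence (Ex 480 nm, Em 540 nm) over 15 min with 1.5 microM Rhodamine110 peptide and 25 nM linked protease.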

A short description of assay [15]: Confirmatory screen NINDS Rhodamine qHTS for Zika virus inhibitors (AID 1347161). Further: potency means the concentration at half of the fitted maximal effect; nearly all actives have a fitted effect of over 60% in size. The following applies: purified enzyme assay, Rhodamine110 substrate fluorescence, 15 min. A digest of the protocol: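 Each compound, titrated, sat 15 min with 25 nM linked protease before 1.5 microM Rhodamine110 substrate went in. Fluorescence gain over the next 15 min, in pH 8.0 Tris with Tween 20, gave Hill-fitted curves.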

Assay [16] deals with Zika virus NS2B-NS3 protease (linked construct). Nature of the assay: Confirmatory screen NINDS AMC qHTS for Zika virus inhibitors (AID 1347152). Summed up: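 Linked NS2B-NS3 1 nM, Tris pH 8.0/0.01% Tween 20; cpd 15 min RT dark; + Nle-KRR-AMC 10 µM (Km 18.3 µM); read 0 and 15 min, 340/450 nm; %inh vs controls, 4-param Hill.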
Assay [17] relates to Zika virus NS2B-NS3 protease (unlinked complex). Nature of the assay: Confirmatory screen GU AMC qHTS for Zika virus inhibitors (AID 1347153). The following applies: Recombinant NS2B-NS3 protease, AMC substrate fluorescence. A digest of the protocol: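 Fluorescence change (ex 340/em 450 nm) over 15 min, ~20% substrate conversion, normalized to no-inhibitor and no-enzyme controls, then Hill-fitted. Unlinked protease at 25 nM; AMC peptide 10 µM.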

The test system of assay [18] is Zika virus NS2B-NS3 protease (linked). Nature of the assay: 384 well plate NINDS AMC confirmatory qHTS for Zika virus inhibitors (AID 1347163). Further: potency means the concentration at half of the fitted maximal effect; nearly all actives have a fitted effect of over 50% in size. Summed up: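 Linked protease 5/30/60 nM final; cpds up to 1 mM final, ~15 min preinc. Substrate Ac-VKTGKR-AMC 30 microM final. RT, dark, 25 min; FI ex 355/em 460; normalized to no-enzyme/no-inhibitor ctrls.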
Assay [19] is described as follows: HepG2 cells viability qHTS for Zika virus inhibitors (AID 1347168). Further: on the % scale 0 is the no-effect control and ±100 the full control effect. A digest of the protocol:
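Compounds were tested in concentration series on cells grown in DMEM containing 4% FBS. After 24 to 48 hours, cellular ATP was measured by luminescence with CellTiter Glo.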

Results filed as inconclusive are left out. Values without a mark were called inactive. The source made the active and inactive calls. The call rests on the fitted dose curve; in most records, active means well fitted curve in the direction sought with a large enough effect; inconclusive means small, poorly fitted or top-dose-only effect, or another doubt; inactive means no such curve, though single readings can be large; an effect the other way counts as inactive or inconclusive.

Sequence of Furin (Homo sapiens) (P09958 whole entry, looked up): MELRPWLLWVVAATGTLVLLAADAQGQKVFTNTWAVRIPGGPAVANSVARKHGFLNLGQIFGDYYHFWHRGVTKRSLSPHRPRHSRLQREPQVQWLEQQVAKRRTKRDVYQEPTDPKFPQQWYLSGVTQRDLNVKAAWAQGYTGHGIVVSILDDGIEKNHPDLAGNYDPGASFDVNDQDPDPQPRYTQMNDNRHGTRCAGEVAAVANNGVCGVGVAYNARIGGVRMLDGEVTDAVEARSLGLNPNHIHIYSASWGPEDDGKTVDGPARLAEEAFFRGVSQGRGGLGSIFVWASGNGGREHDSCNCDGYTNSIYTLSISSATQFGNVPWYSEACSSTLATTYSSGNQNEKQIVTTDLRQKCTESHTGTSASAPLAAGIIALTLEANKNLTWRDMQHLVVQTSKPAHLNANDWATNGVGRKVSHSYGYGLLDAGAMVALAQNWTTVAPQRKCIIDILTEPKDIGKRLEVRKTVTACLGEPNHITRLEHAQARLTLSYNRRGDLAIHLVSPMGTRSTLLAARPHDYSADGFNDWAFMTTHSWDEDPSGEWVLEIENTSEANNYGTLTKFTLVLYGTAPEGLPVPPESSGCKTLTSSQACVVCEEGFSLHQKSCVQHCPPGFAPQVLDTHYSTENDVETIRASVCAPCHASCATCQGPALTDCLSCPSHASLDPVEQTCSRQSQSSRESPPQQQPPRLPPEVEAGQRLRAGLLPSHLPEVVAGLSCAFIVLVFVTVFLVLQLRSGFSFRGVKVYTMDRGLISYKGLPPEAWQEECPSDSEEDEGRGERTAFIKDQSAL
Sequence of N-terminal Xaa-Pro-Lys N-methyltransferase 1 (Homo sapiens) (Q9BV86 whole entry, looked up): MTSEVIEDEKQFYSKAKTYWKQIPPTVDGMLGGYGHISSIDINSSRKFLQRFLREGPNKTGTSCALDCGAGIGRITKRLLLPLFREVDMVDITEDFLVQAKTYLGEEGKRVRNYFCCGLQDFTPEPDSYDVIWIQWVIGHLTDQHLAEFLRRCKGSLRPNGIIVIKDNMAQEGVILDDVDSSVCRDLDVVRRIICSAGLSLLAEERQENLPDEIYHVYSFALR
Sequence of Lysine-specific demethylase 5B (Homo sapiens) (Q9UGL1 whole entry, looked up): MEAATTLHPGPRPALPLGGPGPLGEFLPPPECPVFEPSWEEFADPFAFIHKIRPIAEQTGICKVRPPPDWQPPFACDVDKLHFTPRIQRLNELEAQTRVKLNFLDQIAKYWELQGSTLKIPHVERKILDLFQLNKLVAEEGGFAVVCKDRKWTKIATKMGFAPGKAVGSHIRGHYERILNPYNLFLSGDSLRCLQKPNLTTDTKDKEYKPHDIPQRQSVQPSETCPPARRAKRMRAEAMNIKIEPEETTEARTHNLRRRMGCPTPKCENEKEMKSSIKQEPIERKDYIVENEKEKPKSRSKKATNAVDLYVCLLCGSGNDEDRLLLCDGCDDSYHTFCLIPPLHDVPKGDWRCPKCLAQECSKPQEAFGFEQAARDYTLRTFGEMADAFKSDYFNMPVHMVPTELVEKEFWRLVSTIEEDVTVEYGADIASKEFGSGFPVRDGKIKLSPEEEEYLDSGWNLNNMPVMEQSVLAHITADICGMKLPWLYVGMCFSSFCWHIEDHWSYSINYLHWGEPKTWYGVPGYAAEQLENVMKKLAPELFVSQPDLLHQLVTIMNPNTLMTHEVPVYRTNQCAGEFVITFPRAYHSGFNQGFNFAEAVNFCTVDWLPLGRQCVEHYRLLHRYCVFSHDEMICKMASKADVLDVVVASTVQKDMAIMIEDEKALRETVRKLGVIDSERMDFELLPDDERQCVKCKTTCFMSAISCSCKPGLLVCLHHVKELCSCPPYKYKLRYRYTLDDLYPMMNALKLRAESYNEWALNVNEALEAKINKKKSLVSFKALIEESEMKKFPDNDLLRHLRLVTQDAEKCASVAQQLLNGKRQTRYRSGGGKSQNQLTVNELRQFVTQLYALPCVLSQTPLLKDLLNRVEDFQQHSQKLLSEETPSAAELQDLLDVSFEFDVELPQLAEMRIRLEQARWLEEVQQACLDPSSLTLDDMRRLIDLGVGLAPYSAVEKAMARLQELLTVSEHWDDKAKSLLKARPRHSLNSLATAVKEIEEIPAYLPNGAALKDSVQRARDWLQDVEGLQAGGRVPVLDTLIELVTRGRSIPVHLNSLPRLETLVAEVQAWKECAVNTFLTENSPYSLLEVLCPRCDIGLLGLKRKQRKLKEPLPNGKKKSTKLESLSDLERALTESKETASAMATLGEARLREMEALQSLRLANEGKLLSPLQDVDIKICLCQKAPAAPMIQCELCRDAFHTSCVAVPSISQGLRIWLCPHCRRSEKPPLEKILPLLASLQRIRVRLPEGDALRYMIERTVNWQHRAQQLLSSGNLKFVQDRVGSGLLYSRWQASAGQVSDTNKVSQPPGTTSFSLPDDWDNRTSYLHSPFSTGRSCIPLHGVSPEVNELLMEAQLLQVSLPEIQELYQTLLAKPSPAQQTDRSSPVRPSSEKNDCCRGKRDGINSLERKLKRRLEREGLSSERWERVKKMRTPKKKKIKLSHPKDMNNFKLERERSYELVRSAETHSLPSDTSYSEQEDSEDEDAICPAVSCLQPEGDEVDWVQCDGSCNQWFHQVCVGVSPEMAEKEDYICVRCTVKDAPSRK

On to `CC(C)N=c1cc2n(-c3ccc(Cl)cc3)c3ccccc3nc-2cc1Nc1ccc(Cl)cc1`, for which the Potency entry (in the assay with Furin (Homo sapiens); in assay [4]) was “inactive” throughout. The Potency in [1] was 0.607 µM (active). For the same compound, the outcome in assay [2] and in [3] was inactive.
As for `CN1Cc2c(N)cccc2C(c2ccccc2)C1` (centres undefined), the call in [5], in assay [6], in assay [7], in [8], in assay [9] and in assay [11] was inactive. Moreover, the Potency in [10] is 35.5 µM (active).
Regarding `C=C1CC23CCC4[C@@](C)(CCC[C@@]4(C)C(=O)O)C2CCC1C3` (some centres undefined), the Potency was 39.3 µM (active) in assay [12], 20 µM (active) in [13] and 44.1 µM (active) in [15]. In addition, in assay [14], the Potency entry is “inactive”.
With `O=C(/C=C/c1c(C(=O)O)[nH]c2cc(Cl)cc(Cl)c12)Nc1ccccc1`, in the assay with Furin (Homo sapiens), the Potency entry is “inactive”. The Potency was 44.1 µM (active) in [16]; 44.1 µM (active) in assay [17]; 2.78 µM (active) in [12]; 3.55 µM (active) in assay [13]; 3.16 µM (active) in assay [14]; 2.48 µM (active) in [15]. The Potency in [18] was 1.12 µM (active); in assay [4], 8.91 µM (active). Further, the result in assay [3] and in assay [19] was inactive.
As to `CC12CCC3C(C)(C)C(O)CCC3(C)C1Cc1c(oc(C(=O)O)cc1=O)O2` (centres undefined), the Potency was 24.3 µM (active) in assay [12] and 27.3 µM (active) in assay [15]. The Potency result in assay [14] was “inactive”.
As for `CCCCC/C=C\C/C=C\CCCCCCCC(=O)O`, in [2], the activity change, negative = inhibition was 4.61% [at 6.83 µM].
Take `Nc1c(N=Nc2ccc(-c3ccc(N=Nc4cc(S(=O)(=O)O)c5ccccc5c4N)cc3)cc2)cc(S(=O)(=O)O)c2ccccc12`: the Potency with Furin (Homo sapiens) is 37.3 µM (active); in assay [12], 2.51 µM (active); in assay [15], 2.24 µM (active); in assay [4], 7.08 µM (active). In addition, the compound was called inactive in assay [3].
In the case of `O=C(O)c1ccc(CCCc2ccc(OCCc3ccc(F)cc3)cc2)o1`, the Potency in [16] was 44.1 µM (active); in assay [17], 49.4 µM (active); in [12], 3.12 µM (active); in assay [13] it was 4.47 µM (active); in [14], 3.98 µM (active); in assay [15], 2.78 µM (active). In assay [18], the Potency is 5.01 µM (active). Moreover, in [4], the Potency entry was “inactive”. In assay [19], the call was inactive.
`NCc1ccc(OCCCc2sc(-c3ccc4c(c3)/C(=N/Nc3nc5ccccc5s3)CCC4)nc2C(=O)O)cc1`: the Potency was 13.9 µM (active) in [12], 39.8 µM (active) in assay [13] and 17.5 µM (active) in assay [15]. Also, the Potency result in assay [14] is “inactive”.
